# Assay outcomes from PubChem.
# Hits are enriched below; roughly 12% of the tested compounds scored in any of these assays.
# CHX counter = Cycloheximide Counterscreen for Small Molecule Inhibitors of Shiga Toxin | cell reporter, cycloheximide protein synthesis inhibition counterscreen | 300,000 tested, 12% active | AID 2314, 2010 | max response, %; in the data active means max response mostly above about 13%, no sharp cut-off; inactive means mostly below about 14%; further: read at 38.3 µM for the half of the compounds with a filed dose; 0% is about no effect
# FMDV antiviral = High Throughput Screening for Foot and Mouth Disease Virus Antivirals; FMDV antiviral cell-based qHTS; 410,000 tested, 1.2% active; Potency, µM (doses to about 57.9 µM), for inactives: at the highest dose activity change, negative = inhibition, most hits filed as inhibitors; calls by dose curve; tested in HEK293T cells; further: read-out not given here; potency means the concentration at half of the fitted maximal effect; on the % scale 0 is the no-effect control and ±100 the full control effect; nearly all actives have a fitted effect of over 45% in size
# Sm TGR block = qHTS Assay for the Inhibitors of Schistosoma Mansoni Peroxiredoxins; AID 485364, 2010; Schistosoma mansoni thioredoxin glutathione reductase (TGR), Q962Y6; purified TGR, DTNB reduction, TNB absorbance 405 nm; 360,000 tested, 3% active; Potency, µM (titrated, usually from 114 µM), for inactives: at the top dose activity change, negative = inhibition, hits mostly inhibitors; active means well fitted inhibition curve with a large enough effect; inconclusive means small, poorly fitted or top-dose-only effect; inactive means no such curve, though single readings can be large or run the other way; further: potency means the concentration at half of the fitted maximal effect; on the % scale 0 is the no-effect control and ±100 the full control effect; nearly all actives have a fitted effect of over 60% in size
#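 First, TGR (20 nM dispensed) and NADPH were mixed with compound. Second, a 15 min room-temperature incubation followed. Third, further NADPH and then DTNB were added to start the reaction. Finally, TNB absorbance was monitored kinetically.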
# Shiga toxin inh = A qHTS for Small Molecule Inhibitors of Shiga Toxin; inhibition, % at 38.7 µM; Vero cells, Shiga toxin protein synthesis inhibition reporter; AID 2315, 2010; 290,000 tested, 9.2% active; in the data active means inhibition mostly above about 28%, no sharp cut-off; inactive means mostly below about 43%; further: 0% is about no effect
# Numbers without * were called inactive; u = inconclusive; x = not tested or not shown.
SMILES,CHX counter,FMDV antiviral,Sm TGR block,Shiga toxin inh
O=C1OCc2cc(N=Nc3c(O)[nH]c(=O)[nH]c3=O)ccc21,8,7%,3%,0
Cc1cccc(-c2nc3c4ccccc4n(Cc4cccc(Cl)c4)c(=O)n3n2)c1,x,15%,-2%,x
COc1ccc(C(=O)c2oc3ccccc3c2NC(=O)c2cc(=O)c3ccc(C)cc3o2)cc1Cl,x,-5%,-10%,x
Cc1ccc(Cn2c(C)c(CNCCCc3ccccc3)c(C(=O)O)c2C)cc1,x,-11%,-1%,x
O=C1/C(=C\c2ccc(Cl)c(Cl)c2)CN(C(=O)CCN2CCOCC2)C/C1=C/c1ccc(Cl)c(Cl)c1,x,3.2µM*,x,x
CCn1cc(C(=O)N2CCCCC2)c(=O)c2cc(S(=O)(=O)N3CCC(C)CC3)ccc21,23*,5%,-20%,10
O=c1cc(CO)oc(C(Nc2ccccn2)c2ccccc2F)c1O (centres undefined),x,-10%,x,x
CCOc1ccccc1NC(=O)C(=O)c1cc(C)n(-c2ccc(F)cc2)c1C,x,55%,-2%,x
O=[N+]([O-])c1ccccc1OC/C(=N\O)c1ccccc1,15*,20%,-19%,41*
CN(C)C(=O)Nc1ccccc1CC[N+](=O)[O-],7,5%,-25%,-2
CCCc1ccc2oc(C(=O)N(C)CCn3ccnc3C)c(C)c2c1,13*,-2%,5%,20*
CC(=O)Nc1ccc(NC(=O)CCCCCn2nnc3ccccc3c2=O)cc1,2,-8%,3%,-3
CC(O)(COc1ccccc1)c1ccc2c(c1)CN(Cc1cccn1-c1ccccn1)CCO2 (centres undefined),x,-13%,x,x
C=Cc1ccc(Cn2ccn(-c3ccc(F)c(F)c3)c(=O)c2=O)cc1,x,-11%,1%,x
N#Cc1ccccc1NC(=O)C(=O)NCC(c1cccnc1)N1CCN(c2ccccc2)CC1 (centres undefined),x,0%,6%,x
O=C(Nc1cccc(S(=O)(=O)N2CCCCC2)c1)c1ccc([N+](=O)[O-])o1,29*,-23%,-53%,14
Cc1ccc(NC(=O)Cn2cnc3sc(C(=O)O)c(C)c3c2=O)cc1Cl,x,-10%,-4%,x
CCOc1ccc(S(=O)(=O)NCC(c2cccs2)S(=O)(=O)c2ccc(C)cc2)cc1 (centres undefined),x,21%,0.32µM*,x
CC(=O)c1ccc(OCc2cc(C(=O)N3CCC[C@H]3CO)no2)cc1,11,11%,50µM*,17
COc1ccc(/C=N\NC(=O)c2ccccc2F)cc1COc1ccc(F)cc1,2,-17%,-21%,2
CC(=O)c1cc(-c2ccccc2)n(CCC(=O)Nc2nc3c(C)cccc3s2)c1C,x,9%,-1%,x
Cc1cc2ncc(-c3ccc(Cl)cc3)cn2n1,37*,24%,0%,93*
Cn1nc(-c2ccccc2F)c2cc(C(=O)NCc3cccc(Cl)c3)sc21,x,-22%,-8%,x
O=C(N/N=C/c1ccc(F)cc1)c1cc(-c2ccccn2)nc2ccccc12,x,-1%,1%,x
CCOc1ccc(/C=N/n2cc(-c3ccccc3)[nH]c2=S)cc1,19*,45%,3%,28
SMILES,CHX counter,FMDV antiviral,Sm TGR block,Shiga toxin inh
O=C(CC1N=C2c3ccccc3N=C(SCC(=O)Nc3ccccc3F)N2C1=O)NCc1ccc2c(c1)OCO2 (centres undefined),x,6%,0%,x
O=C(Oc1ccc2c(c1)OCO2)c1ccc(F)cc1Cl,72*,40%,1%,137*
O=C(Nc1ccc(C(=O)N2CCCCC2)cc1)c1nsc2ccccc12,x,-24%,3%,x
COc1ccc(-n2c(SCc3ccccc3F)nc3c([nH]c4ccccc43)c2=O)cc1,x,0%,6%,x
Cc1ccc(O)c(NC(=O)c2noc3c2CCc2ccccc2-3)c1,43*,41%,0%,87*
COc1ccc(-n2nnnc2SCC(=O)c2cccc(OC)c2)cc1,-2,x,26%,2
CC(C)OCCCN(Cc1ccco1)C(=O)c1cc2c(s1)-c1ccccc1OC2,x,-24%,2%,x
CC(C)OC(=O)c1cc2ccccc2[nH]1,23*,17%,-6%,54*
O=C(NNC(=S)NC(=O)c1ccco1)c1ccc(F)cc1,10*,-3%,3%,17
O=S(=O)(NCc1ccco1)c1ccc(Cl)cc1Cl,-11,16%,45µM*,-5
CC(C)C[C@@H](CSc1ccc(Br)cc1)N1CCN(CC(C)C)CCC1=O,18*,5%,u,75*
Nc1nonc1-c1nc2ccccc2n1CC(=O)Nc1cccc(C(F)(F)F)c1,x,u,2%,x
CCOc1ccc(CN2C(=O)c3ccccc3Sc3ccc(C(=O)NCc4ccc5c(c4)OCO5)cc32)cc1,4,-10%,0%,1
Cc1csc(NC(=S)NC(=O)c2ccccc2)n1,22*,35%,-10%,61*
CC(Sc1nnc(-c2cccnc2)n1-c1ccccc1F)C(=O)N1CCCc2ccccc21 (centres undefined),17*,x,6%,-10
Cc1ccc(C2=NS(=O)(=O)N(C)C(C(=O)Nc3ccc4c(c3)OCO4)=C2)cc1,18*,-13%,3%,18*
CC(C)NC(=O)CN1CCN(C(=O)CCl)CC1,-3,-10%,u,-12
Oc1sc(C=Nc2ccc(F)cc2)c2ccccc12,57*,41%,17%,13*
COc1cc2c(cc1NS(=O)(=O)c1cccc(C#N)c1)n(C)c(=O)n2C,x,-15%,-10%,x
CC(=O)Nc1sc(N/N=C/c2ccc(O)cc2)nc1-c1ccc(C)cc1,11,44%,-18%,15
O=Cc1c(NCc2ccco2)nc2ccccn2c1=O,16*,39%,u,24
Cc1ccc2c(c1)/C(=C/c1ccc(F)cc1)C(=O)N2,2,u,2%,-8
CCc1cc2c(s1)c1cnn(Cc3ccccc3F)c(=O)c1n2C,10,x,x,17
O=C(NCc1ccco1)C1c2ccccc2Oc2ccccc21,6,-3%,40µM*,36
COc1ccc(Nc2nc(N)nc(CSc3nc(C)cc(C)n3)n2)cc1,18*,24%,-1%,49*
SMILES,CHX counter,FMDV antiviral,Sm TGR block,Shiga toxin inh
Fc1cccc2sc(N3CCOCC3)nc12,15*,38%,-4%,52*
COC(=O)c1sccc1S(=O)(=O)N(CC(=O)NCc1ccc(C)cc1)c1ccc(C)c(C)c1,x,3%,0%,x
CN(C)C(=O)CSc1nc2ccc(C(=O)c3ccccc3)cc2[nH]1,23*,42%,0%,x
CCCCCCCCCn1c2c(c(=N)c3c1CCC3)CCCC2,-8,10µM*,0%,-53
Cc1ccc(OCC(=O)NCc2ccco2)cc1C,7,18%,35µM*,16
N=C1/C(=C/c2cccs2)C(=O)N=C2SN=C(SCc3ccccc3)N12,26*,2%,-21%,37*
C=C(C)Cn1cnc2c(oc3nc4c(cc32)CCCC4)c1=O,33*,69%,-15%,46*
Cn1c(N/N=C/c2cc3ccccc3nc2Cl)nc2ccccc21,31,-10%,-18%,78*
COc1ccc(C(=O)/C=C/c2ccc3c(c2)OCCO3)cc1,31*,24%,-3%,92*
CCSC(C)CC1C/C(=N/O)c2c(CC)noc2C1 (centres undefined),3,-19%,2%,4
